Data from PubChem BioAssay AID1159580 (chemical genetic matrix, 2015).
In all, about 5,500 compounds went through this assay and about 2,000 (36%) were called active. About 18% were inconclusive and are not listed. No stated cut-off is given here; in the data, active means normalized growth mostly below about 0.91 (no sharp cut-off); inconclusive means no clear call, values can overlap the other calls; inactive means mostly above about 0.92. The list shows a part of the results.

Test: chemical genetic growth profiling, strain panel (AID 1159580);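 further: tested at 20 µM; growth read once vehicle control cultures reached saturation at 30 °C; 1 = growth at the plate median or of vehicle wells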
Settings: S. cerevisiae deletion strains, growth OD
[1] = locus YHR030C, strain SLT2, stronger effect = lower value
[2] = locus YHR079C, strain IRE1, stronger effect = lower value
[3] = locus YJL095W, strain BCK1, stronger effect = lower value
[4] = locus YJR066W, strain TOR1, stronger effect = lower value
[5] = locus YLR113W, strain HOG1, stronger effect = lower value
[6] = locus YNL183C, strain NPR1, stronger effect = lower value
[7] = locus YOR231W, strain MKK1, stronger effect = lower value
[8] = locus YPL256C, strain CLN2, stronger effect = lower value

Measured: normalized growth

N#C/C(N=Cc1cc(Cl)cc(Cl)c1O)=C(\C#N)N=Cc1cc(Cl)cc(Cl)c1O
inactive: locus YAR019C, strain CDC15, stronger effect = lower value 0.923 | locus YBL105C, strain PKC1, stronger effect = lower value 0.929 | locus YBR135W, strain CKS1, stronger effect = lower value 0.927 | locus YBR136W, strain MEC1, stronger effect = lower value 0.917 | locus YBR160W, strain CDC28, stronger effect = lower value 0.922 | locus YDL017W, strain CDC7, stronger effect = lower value 0.923 | locus YDL028C, strain MPS1, stronger effect = lower value 0.915 | locus YDL101C, strain DUN1, stronger effect = lower value 0.954 | locus YDL108W, strain KIN28, stronger effect = lower value 0.926 | locus YDL132W, strain cdc53, stronger effect = lower value 0.943 | locus YDL214C, strain PRR2, stronger effect = lower value 0.754 | locus YDR052C, strain DBF4, stronger effect = lower value 0.936 | locus YDR054C, strain cdc34, stronger effect = lower value 0.916 | locus YDR226W, strain ADK1, stronger effect = lower value 0.925 | locus YER123W, strain YCK3, stronger effect = lower value 0.735 | locus YER133W, strain GLC7, stronger effect = lower value 0.725 | locus YFL009W, strain cdc4, stronger effect = lower value 0.931 | locus YFL029C, strain CAK1, stronger effect = lower value 0.929 | locus YFR003C, strain YPI1, stronger effect = lower value 0.914 | locus YFR019W, strain FAB1, stronger effect = lower value 0.912 | locus YFR028C, strain CDC14, stronger effect = lower value 0.931 | locus YIL147C, strain SLN1, stronger effect = lower value 0.914 | locus YJL128C, strain PBS2, stronger effect = lower value 0.905 | locus YJR016C, strain ILV3, stronger effect = lower value 0.93 | locus YKL067W, strain YNK1, stronger effect = lower value 0.74 | locus YKL193C, strain SDS22, stronger effect = lower value 0.922 | locus YML070W, strain DAK1, stronger effect = lower value 0.747 | locus YMR001C, strain CDC5, stronger effect = lower value 0.919 | locus YMR277W, strain FCP1, stronger effect = lower value 0.92 | locus YNL006W, strain LST8, stronger effect = lower value 0.93 | locus YNL161W, strain CBK1, stronger effect = lower value 0.929 | [6] 0.587 | locus YNL207W, strain RIO2, stronger effect = lower value 0.916 | locus YNL222W, strain SSU72, stronger effect = lower value 0.937 | locus YOL078W, strain AVO1, stronger effect = lower value 0.928 | locus YOL136C, strain PFK27, stronger effect = lower value 0.769 | locus YOR329C, strain SCD5, stronger effect = lower value 0.931 | locus YPL209C, strain IPL1, stronger effect = lower value 0.934 | locus YPR025C, strain CCL1, stronger effect = lower value 0.935 | locus YPR106W, strain ISR1, stronger effect = lower value 0.923 | locus YPR111W, strain DBF20, stronger effect = lower value 0.927 | strain NNK1, stronger effect = lower value 0.908 | strain TSCII, stronger effect = lower value 0.934
active: locus YDR477W, strain SNF1, stronger effect = lower value 0.503 | locus YGR040W, strain KSS1, stronger effect = lower value 0.621 | locus YGR052W, strain FMP48, stronger effect = lower value 0.552 | locus YGR092W, strain DBF2, stronger effect = lower value 0.129 | [1] 0.381 | [2] 0.397 | locus YHR082C, strain KSP1, stronger effect = lower value 0.587 | locus YHR205W, strain SCH9, stronger effect = lower value 0.415 | [3] 0.448 | locus YJL157C, strain FAR1, stronger effect = lower value 0.664 | locus YJR066W, strain TOR1 (second series), stronger effect = lower value 0.588 | [4] 0.414 | locus YKL048C, strain ELM1, stronger effect = lower value 0.594 | locus YKL101W, strain HSL1, stronger effect = lower value 0.538 | locus YKL203C, strain TOR2, stronger effect = lower value 0.454 | [5] 0.509 | locus YLR133W, strain CKI1, stronger effect = lower value 0.52 | locus YLR403W, strain SFP1, stronger effect = lower value 0.457 | locus YMR205C, strain PFK2 (second series), stronger effect = lower value 0.609 | locus YNL020C, strain ARK1, stronger effect = lower value 0.403 | locus YNL307C, strain MCK1 (second series), stronger effect = lower value 0.286 | locus YOR061W, strain CKA2, stronger effect = lower value 0.349 | locus YOR119C, strain RIO1, stronger effect = lower value 0.476 | [7] 0.475 | locus YPL031C, strain PHO85, stronger effect = lower value 0.547 | locus YPL153C, strain RAD53, stronger effect = lower value 0.538 | locus YPL204W, strain HRR25, stronger effect = lower value 0.63 | [8] 0.503

COC(=O)N/N=C\c1c[n+]([O-])c2ccccc2[n+]1[O-]
active: locus YMR058W, strain fet3, stronger effect = lower value 0.883
inactive: locus YAL021C, strain ccr4, stronger effect = lower value 0.985 | locus YAL026C, strain drs2, stronger effect = lower value 0.999 | locus YAL030W, strain snc1, stronger effect = lower value 0.982 | locus YBL061C, strain skt5, stronger effect = lower value 0.975 | locus YBR009C, strain hhf1, stronger effect = lower value 0.99 | locus YBR023C, strain chs3, stronger effect = lower value 0.987 | locus YBR171W, strain sec66, stronger effect = lower value 0.981 | locus YBR231C, strain swc5, stronger effect = lower value 0.974 | locus YBR279W, strain paf1, stronger effect = lower value 0.987 | locus YCL011C, strain gbp2, stronger effect = lower value 0.992 | locus YCL016C, strain dcc1, stronger effect = lower value 0.993 | locus YCL069W, strain vba3, stronger effect = lower value 0.992 | locus YCR088W, strain abp1, stronger effect = lower value 0.986 | locus YDL005C, strain med2, stronger effect = lower value 0.98 | locus YDL040C, strain nat1, stronger effect = lower value 0.989 | locus YDR001C, strain nth1, stronger effect = lower value 0.998 | locus YDR069C, strain doa4, stronger effect = lower value 0.978 | locus YDR137W, strain rgp1, stronger effect = lower value 1.01 | locus YDR159W, strain sac3, stronger effect = lower value 1.02 | locus YDR195W, strain ref2 0.985 | locus YDR297W, strain sur2, stronger effect = lower value 0.983 | locus YDR334W, strain swr1, stronger effect = lower value 1 | locus YDR335W, strain msn5, stronger effect = lower value 0.983 | locus YDR392W, strain spt3, stronger effect = lower value 0.986 | locus YEL003W, strain gim4, stronger effect = lower value 0.975 | locus YEL037C, strain rad23, stronger effect = lower value 0.998 | locus YEL061C, strain CIN8 (second series), stronger effect = lower value 1 | locus YER015W, strain faa2, stronger effect = lower value 0.972 | locus YER016W, strain bim1, stronger effect = lower value 0.998 | locus YER111C, strain swi4, stronger effect = lower value 0.984 | locus YER155C, strain BEM2 (second series), stronger effect = lower value 0.982 | locus YFR010W, strain ubp6, stronger effect = lower value 0.981 | locus YGL167C, strain pmr1, stronger effect = lower value 0.978 | locus YGL173C, strain kem1, stronger effect = lower value 0.981 | locus YGL227W, strain vid30, stronger effect = lower value 0.987 | locus YGL240W, strain doc1, stronger effect = lower value 0.974 | locus YGL253W, strain hxk2, stronger effect = lower value 0.988 | locus YHR013C, strain ard1, stronger effect = lower value 1.06 | locus YHR027C, strain rpn1, stronger effect = lower value 0.995 | [1] 1.07 | [2] 1.04 | locus YHR142W, strain chs7, stronger effect = lower value 0.988 | locus YJL092W, strain hpr5, stronger effect = lower value 0.994 | locus YJL095W, strain BCK1 (second series), stronger effect = lower value 0.973 | [3] 1.05 | locus YJL115W, strain asf1, stronger effect = lower value 0.987 | locus YJL129C, strain trk1, stronger effect = lower value 1.03 | locus YJL154C, strain vps35, stronger effect = lower value 0.997 | locus YJL164C, strain tpk1, stronger effect = lower value 0.976 | locus YJL166W, strain qcr8, stronger effect = lower value 0.98 | [4] 0.905 | locus YKL160W, strain elf1, stronger effect = lower value 0.973 | locus YKR026C, strain gcn3, stronger effect = lower value 0.991 | locus YKR091W, strain srl3, stronger effect = lower value 0.988 | locus YLL001W, strain dnm1, stronger effect = lower value 0.991 | locus YLL026W, stronger effect = lower value 0.98 | locus YLL041C, strain sdh2, stronger effect = lower value 0.993 | locus YLR027C, strain aat2, stronger effect = lower value 0.986 | [5] 1.06 | locus YLR221C, strain rsa3, stronger effect = lower value 0.979 | locus YLR258W, strain gsy2, stronger effect = lower value 0.985 | locus YLR262C, strain YPT6 (second series), stronger effect = lower value 1 | locus YLR320W, strain mms22, stronger effect = lower value 0.976 | locus YLR342W, strain FKS1, stronger effect = lower value 0.997 | locus YLR357W, strain rsc2, stronger effect = lower value 0.981 | locus YLR370C, strain arc18, stronger effect = lower value 0.988 | locus YLR384C, strain iki3, stronger effect = lower value 0.986 | locus YML120C, strain ndi1, stronger effect = lower value 0.975 | locus YMR125W, strain sto1, stronger effect = lower value 1.02 | locus YMR129W, stronger effect = lower value 0.984 | locus YMR205C, strain PFK2, stronger effect = lower value 0.988 | locus YMR231W, strain pep5, stronger effect = lower value 0.969 | locus YNL071W, strain lat1, stronger effect = lower value 0.995 | [6] 0.981 | locus YNL209W, strain ssb2, stronger effect = lower value 0.987 | locus YNL248C, strain rpa49, stronger effect = lower value 1 | locus YNL322C, strain KRE1 (second series), stronger effect = lower value 0.993 | locus YNR049C, strain mso1, stronger effect = lower value 0.983 | locus YOR001W, strain rrp6, stronger effect = lower value 0.989 | locus YOR070C, strain gyp1, stronger effect = lower value 0.979 | locus YOR080W, strain dia2, stronger effect = lower value 0.985 | locus YOR083W, strain WHI5, stronger effect = lower value 0.983 | locus YOR106W, strain vam3, stronger effect = lower value 0.943 | [7] 1.05 | locus YOR265W, strain rbl2, stronger effect = lower value 0.985 | locus YOR270C, strain vph1, stronger effect = lower value 0.864 | locus YOR290C, strain snf2, stronger effect = lower value 0.996 | locus YPL051W, strain arl3, stronger effect = lower value 0.918 | locus YPL078C, strain atp4, stronger effect = lower value 0.971 | locus YPL106C, strain sse1, stronger effect = lower value 0.986 | locus YPL240C, strain hsp82, stronger effect = lower value 0.991 | [8] 1.09
